Some test systems named below: DU-145 prostate; K-562 leukemia; MALME-3M melanoma; MDA-MB-231 breast; SF-268 CNS; SF-295 CNS; SF-539 CNS; UACC-257 melanoma; M14 melanoma; RXF 393 renal.
Holding throughout (assay): NCI-60 one-dose screen, 48 h (100 = growth as untreated, 0 = no growth, -100 = all killed)
Holding throughout (conditions): 10 µM

Each structure is given as a SMILES string. About 83,000 compounds went through this panel and 20% of them were active in at least one assay; those are over-represented in the sample as a whole.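 96-well plates, one dose, 48 hours. Percent growth reported; active if below 10.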 Values without a mark were called inactive. Active and inactive are the calls of the source.

`O=C(CSc1nnc(-c2c[nH]c3ccccc23)n1-c1ccccc1)Nc1ccc(C(=O)/C=C/c2ccc(Cl)cc2)cc1`: the growth in the test on DU-145 prostate was 79.7%; with K-562 leukemia, 59.4%; in the test on MALME-3M melanoma, 61.6%; with MDA-MB-231 breast, 79.3%; with SF-268 CNS it was 56.9%; with SF-295 CNS it was 65.3%. Moreover, the growth in the test with SF-539 CNS is 63.9%; in the test on UACC-257 melanoma it was 104%.

As for `O=C(CSc1nnc(-c2ccc3nc(-c4ccc(Cl)cc4)[nH]c3c2)o1)Nc1ccc(Cl)cc1`, the growth in the test on DU-145 prostate is 2.3% (active); in the test on K-562 leukemia, 5.7% (active); in the test on MALME-3M melanoma, -78.6% (active); with MDA-MB-231 breast, -87.1% (active); in the test on SF-268 CNS, -6.48% (active); with SF-295 CNS, -99.4% (active). Besides, the growth with SF-539 CNS was -100% (active); in the test with UACC-257 melanoma, -32.6% (active); in the test with M14 melanoma it was -50.6% (active).

Take `CCOP(=O)(OCC)O[C@H]1CCC(=O)[C@@H]2[C@H]1[C@H]1C[C@@H]3[C@@]4(C)CCCC(C)(C(=O)OC)[C@@H]4CC[C@@]23C=C1C(C)C` (stereo partly specified): the growth with DU-145 prostate was 83.1%; in the test with K-562 leukemia it was 30.1%; in the test on MALME-3M melanoma, 86.2%; with MDA-MB-231 breast, 67%; with SF-268 CNS, 76.4%; in the test on SF-295 CNS, 69.1%. For the same compound, the growth in the test on SF-539 CNS is 71.7%; in the test on UACC-257 melanoma, 41.8%.

Turning to `CNCc1cccc2c1OCCCCCC[C@@](C)(O)CC1(CC1)S(=O)(=O)c1ccc(cc1)-c1cnc(N)c(n1)C(=O)N2`, the growth with DU-145 prostate was -84.5% (active); in the test on K-562 leukemia it was -37.5% (active); with MALME-3M melanoma it was -75.2% (active); in the test on MDA-MB-231 breast it was -92.8% (active); with RXF 393 renal, -94.2% (active); in the test on SF-268 CNS, -64.2% (active). Further, the growth was -100% (active) in the test with SF-295 CNS, -98.9% (active) in the test on SF-539 CNS, -75% (active) in the test with UACC-257 melanoma and -38.6% (active) in the test on M14 melanoma.

On to `CC(C)(C)c1ccc(NCc2cn(-c3ccc(C(=O)O)cc3)nc2-c2ccc(C#N)cc2)cc1`, for which the growth in the test on DU-145 prostate is 36.1%; with K-562 leukemia, 14.8%; with MALME-3M melanoma, 42.9%; with MDA-MB-231 breast, 41.9%; in the test with SF-268 CNS, 33.9%; in the test on SF-295 CNS it was 19.2%. Further, the growth in the test on SF-539 CNS is 14.3%; in the test with UACC-257 melanoma, 45.5%; in the test on M14 melanoma, 30.1%.

`CCOC(=O)N/C(=C1/OCCN1C)[P+](c1ccccc1)(c1ccccc1)c1ccccc1`: the growth in the test with DU-145 prostate is 93%; in the test on K-562 leukemia, 41.2%; in the test with MALME-3M melanoma, 71%; in the test with MDA-MB-231 breast, 59.9%; in the test on SF-268 CNS, 103%; with SF-295 CNS, 88.1%. The growth in the test with SF-539 CNS is 78.1%; with UACC-257 melanoma it was 27.8%.

In the case of `O=C(CSc1nnc(-c2ccc3nc(-c4ccc(Cl)cc4)[nH]c3c2)o1)Nc1ccc(Br)cc1`, the growth in the test with DU-145 prostate is 11.7%; in the test with K-562 leukemia, 5.15% (active); in the test on MALME-3M melanoma it was -81% (active); in the test with MDA-MB-231 breast, -97.3% (active); in the test with SF-268 CNS it was 0.811% (active); with SF-295 CNS, -89.4% (active). For the same compound, the results for the growth in the test with SF-539 CNS, in the test with UACC-257 melanoma and with M14 melanoma were -95.2% (active), -12.9% (active) and -84.4% (active), respectively.

Consider `CCCCSc1nc(Nc2ccc(/C(C)=N/NC(N)=S)cc2)c(C#N)c(-c2ccc(F)cc2)n1`, for which the growth in the test with DU-145 prostate is 41.5%; in the test with K-562 leukemia, 71.9%; with MALME-3M melanoma it was 33.9%; in the test on MDA-MB-231 breast, 3.28% (active); in the test on SF-268 CNS it was 90.1%; with SF-295 CNS it was 28.5%. The growth in the test on SF-539 CNS is -13.5% (active); with UACC-257 melanoma, 78.6%; in the test on M14 melanoma it was 79%.

Take `O=c1oc2ccc(-c3ccc(F)cc3F)cc2c(=O)n1-c1ccc(F)c(Cl)c1`: the growth in the test with DU-145 prostate was 12.6%; in the test on K-562 leukemia, 3.74% (active); in the test with MALME-3M melanoma, -29.1% (active); in the test with MDA-MB-231 breast it was -27.6% (active); with RXF 393 renal it was -19.7% (active); in the test on SF-268 CNS it was 2.31% (active). Moreover, the growth was -80.3% (active) with SF-295 CNS, -5.14% (active) in the test with SF-539 CNS, -15.9% (active) in the test on UACC-257 melanoma and 12.8% in the test with M14 melanoma.

For `N#Cc1c(-c2ccc(F)cc2)nc(SCc2ccc(F)cc2)nc1N1CCOCC1`, the growth is 77.8% with DU-145 prostate; 83.8% in the test with K-562 leukemia; 58.6% with MALME-3M melanoma; 50.5% in the test with MDA-MB-231 breast; 41.6% in the test on RXF 393 renal; 43.4% in the test on SF-268 CNS. For the same compound, the growth with SF-295 CNS is 36.9%; in the test with SF-539 CNS it was 49%; in the test on UACC-257 melanoma, 77.1%; with M14 melanoma, 92.2%.

Turning to `COc1ccc(-c2c(N)c(=O)n(C)c3ccccc23)cc1`, the growth is 83.2% in the test on DU-145 prostate; 46.8% with K-562 leukemia; 70.6% with MALME-3M melanoma; 49.5% in the test with MDA-MB-231 breast; 66% in the test on SF-268 CNS; 75.2% in the test with SF-295 CNS. Besides, the figures for the growth in the test with SF-539 CNS, with UACC-257 melanoma and in the test with M14 melanoma were 80.6%, 92.9% and 70.6%, respectively.

With `O=C1c2ccccc2C(=O)c2c1c(C(=O)c1ccc(Cl)cc1)n1c2ccc2c3ccccc3ccc21`, the growth in the test on DU-145 prostate is 108%; in the test with K-562 leukemia, 106%; in the test with MALME-3M melanoma it was 101%; with MDA-MB-231 breast it was 89.9%; in the test with SF-268 CNS, 105%; with SF-295 CNS it was 99.1%. The values for the growth in the test on SF-539 CNS, in the test with UACC-257 melanoma and with M14 melanoma were 88.5%, 107% and 107%, respectively.

As for `O=C(NO)c1ccc(Cn2ccc3c(Nc4ccccc4)ncnc32)cc1`, the growth was 20% in the test with DU-145 prostate; 12.1% in the test with K-562 leukemia; -4.38% (active) with MALME-3M melanoma; -30.6% (active) in the test on MDA-MB-231 breast; 30.8% with SF-268 CNS; -67.5% (active) in the test with SF-295 CNS. Also, the growth with SF-539 CNS was -80% (active); in the test with UACC-257 melanoma, 26.5%.

Turning to `COc1ccc(-c2ccc(/C=N/NC(=O)c3[nH]c4ccc(Br)cc4c3-c3ccccc3)s2)cc1`, the growth was 104% in the test with DU-145 prostate; 87.6% in the test on K-562 leukemia; 115% in the test with MALME-3M melanoma; 59.5% with MDA-MB-231 breast; 74.2% in the test on RXF 393 renal; 60% in the test on SF-268 CNS. Also, the growth with SF-295 CNS is 71.6%; in the test with SF-539 CNS it was 71.7%; in the test on UACC-257 melanoma it was 106%; with M14 melanoma it was 106%.

The values are drawn from PubChem BioAssay (NCI).
